# Test results from paper PMC4336329 (PLoS ONE, 2015).
# In all, about 310,000 compounds went through this assay and about 14,000 (4.5%) showed an effect of 50% or more. The effect is printed as a negative number. The full list was thinned out, with strong results kept by preference.
# Target: human ether-à-go-go-related gene (hERG) potassium channel (human, UniProt Q12809)
# Experiment: primary screen, population patch clamp on CHO cells stably expressing hERG; higher = less effect of the substance
# 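Further: peak tail current of the secondary pulse compared with the same well before compound.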
# human ether-à-go-go-related gene (hERG) potassium channel, sequence (Q12809 whole entry, looked up): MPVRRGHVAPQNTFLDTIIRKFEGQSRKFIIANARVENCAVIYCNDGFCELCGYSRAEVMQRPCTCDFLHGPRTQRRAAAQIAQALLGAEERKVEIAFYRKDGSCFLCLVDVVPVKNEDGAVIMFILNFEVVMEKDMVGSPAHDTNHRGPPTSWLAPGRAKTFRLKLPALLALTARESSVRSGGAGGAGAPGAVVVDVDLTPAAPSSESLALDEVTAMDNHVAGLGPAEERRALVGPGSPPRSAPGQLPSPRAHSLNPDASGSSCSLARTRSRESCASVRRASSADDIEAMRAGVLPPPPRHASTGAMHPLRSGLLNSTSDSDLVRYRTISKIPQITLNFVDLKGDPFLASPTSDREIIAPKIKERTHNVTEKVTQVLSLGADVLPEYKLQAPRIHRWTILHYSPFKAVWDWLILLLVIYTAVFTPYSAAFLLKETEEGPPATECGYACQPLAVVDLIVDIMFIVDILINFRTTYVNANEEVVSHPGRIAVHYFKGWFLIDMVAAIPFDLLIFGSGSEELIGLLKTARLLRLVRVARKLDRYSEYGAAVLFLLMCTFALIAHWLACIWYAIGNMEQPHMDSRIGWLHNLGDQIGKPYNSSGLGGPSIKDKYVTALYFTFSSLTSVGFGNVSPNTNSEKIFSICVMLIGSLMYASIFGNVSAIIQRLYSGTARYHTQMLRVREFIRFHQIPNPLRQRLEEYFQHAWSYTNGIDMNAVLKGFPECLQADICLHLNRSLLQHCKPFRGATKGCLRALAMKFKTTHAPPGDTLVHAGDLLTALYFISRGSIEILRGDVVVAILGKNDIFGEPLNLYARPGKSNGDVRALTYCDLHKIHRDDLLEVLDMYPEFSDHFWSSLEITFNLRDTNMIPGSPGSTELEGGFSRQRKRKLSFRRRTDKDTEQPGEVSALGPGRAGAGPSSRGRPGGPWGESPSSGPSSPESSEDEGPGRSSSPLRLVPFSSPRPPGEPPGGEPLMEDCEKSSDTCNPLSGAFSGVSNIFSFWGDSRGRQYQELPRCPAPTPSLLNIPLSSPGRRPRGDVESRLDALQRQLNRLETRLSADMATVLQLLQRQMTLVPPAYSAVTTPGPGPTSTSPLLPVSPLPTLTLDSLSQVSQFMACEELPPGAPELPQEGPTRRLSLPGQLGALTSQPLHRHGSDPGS
row,SMILES,"hERG current change (%, negative = inhibition) at 10uM [%]"
1,CS/C(=N/S(=O)(=O)c1ccc(C)cc1)c1ccccc1,-3.56
2,CN(C)CCNc1ncnc2oc(-c3ccccc3)c(-c3ccccc3)c12,-60.7
3,O=C(CN1CCCCCC1)Nc1ccccc1.O=C(O)C(=O)O,10.8
4,CCS(=O)(=O)Nc1ccc(Cc2ccc(NS(=O)(=O)CC)cc2)cc1,-7.91
5,CC(Oc1ccccc1)C(=O)N1CCN(c2ccc(N3CCOCC3)nn2)CC1 (stereo not shown),-3.79
6,CC1CCCCC1NC(=O)CSc1ccc([N+](=O)[O-])cc1 (stereo not shown),-52.6
7,C=C(Cl)COc1ccc2c(CCCC)cc(=O)oc2c1,-24.9
8,Cc1noc(NS(=O)(=O)c2ccc(N/C=C/C(=O)c3ccncc3)cc2)c1C,-13
9,COc1ccc(CN(C)CC(=O)N(C)CC(=O)Nc2ccccc2Br)cc1F,-39.1
10,O=C(O)/C=C1\NC(=O)c2ccccc21,17
11,O=C(c1ccc(-n2c(SCc3cc(F)ccc3F)nc3ccccc3c2=O)cc1)N1CCOCC1,8.7
12,C=CCn1c(SCC(=O)N(CC)C2CCS(=O)(=O)C2)nc2cc(C(=O)O)ccc2c1=O (stereo not shown),5.01
13,CCOc1cc(-c2ccc(N)c(OCC)c2)ccc1N,-10.2
14,FC(F)(F)C1CCCN(c2nsc3ccccc23)C1 (stereo not shown),19.1
15,Clc1ccccc1Nc1nc2ccccc2o1,10.5
16,COc1ccc(/C=N/NC(=O)c2ccc3nc[nH]c3c2)c(OC)c1OC,12.9
17,CC(C)c1ccc(C(=O)CC2(O)C(=O)N(CN3CCOCC3)c3ccccc32)cc1 (stereo not shown),10.4
18,Clc1ccc(CNCc2cccs2)cc1Cl,7.52
19,CCOc1c(C)cnc2c1c(=O)n(Cc1cccc(Cl)c1)c(=O)n2C,-36.1
20,CCCNCc1cc(OC)c(OCc2ccccc2)cc1Br.Cl,-28.2

row,SMILES,"hERG current change (%, negative = inhibition) at 10uM [%]"
1,COc1ccc(-[n+]2c(-c3ccccc3)cc(-c3ccccc3)cc2-c2ccccc2)cc1.[O-][Cl+3]([O-])([O-])[O-],-71.9
2,Cc1onc(-c2ccccc2)c1C(=O)NC(C)c1ccc2c(c1)OCO2 (stereo not shown),27.7
3,CCOc1ccc(N2CC(C(=O)N3CCCCC3)CC2=O)cc1 (stereo not shown),18.6
4,CC(C(=O)NC1CCCC1)N1CCN(Cc2ccccc2)CC1 (stereo not shown),28.6
5,CC1CN(C(=O)CCC(=O)NCc2ccccc2)c2ccccc2O1 (stereo not shown),0.256
6,O=C(C1=C[C@H](c2ccc(C(F)(F)F)cc2)C[C@H](OCc2ccc(CO)cc2)O1)N1CCN(Cc2ccccc2)CC1,-15.2
7,CCO/C=C1/C(=O)N(CC)c2ccccc21,-8.33
8,CCN1C(=NCCc2cccs2)N[C@@H](c2cccs2)C(C(=O)OC)=C1C,-64.2
9,CCCCN1C(Nc2ccccc2)=NC[C@@H]1Cc1ccccc1,-66.1
10,CC(CCc1ccccc1)NCC(O)c1ccc(O)c(C(N)=O)c1.Cl (stereo not shown),-30.6
11,CC(=O)/C=C(\C)Nc1ccccc1O,21.3
12,COCCCN1CCN(c2nnc3n2-c2sc(Br)cc2C(c2ccccc2Cl)=NC3)CC1.CS(=O)(=O)O,-47.7
13,O=C(NCCc1cccnc1)C1CCC(=O)N(CCc2cccc(F)c2)C1 (stereo not shown),7.99
14,COc1cccc2sc(N(CCN(C)C)C(=O)c3ccc4c(c3)CCCC4)nc12.Cl,-66.7
15,CCn1c(NCc2ccc3c(c2)OCO3)nc2ccccc21,-38.5
16,COC(=O)c1cc(S(=O)(=O)NCC2CCN(Cc3cc(C)ccc3C)CC2)c[nH]1,-11
17,CCOC(=O)C(Cc1ccccc1)C(=O)Nc1cccc2ccccc12 (stereo not shown),-11.8
18,Cc1ccc(C)c(S(=O)(=O)N2CCCCC2CCNC(=O)C(=O)NCc2ccco2)c1 (stereo not shown),-21.8
19,O=C(CCCC(=O)OCC(F)(F)C(F)F)Nc1ccccc1F,14.8
20,Cc1cccnc1NC(=O)c1ccc(S(=O)(=O)N2CCC(C)CC2)cc1,-12.3
